According to PubChem BioAssay (Tox21):
Results filed as inconclusive are left out. A call without a number means that no potency is given here. Values without a mark were called inactive. Activity calls are given as the source filed them. Calls follow the shape of the full dose curve.

Assay: qHTS assay to identify small molecule agonists of the progesterone receptor (PR) signaling pathway - cell viability counter screen (AID 1346799); also: nearly all actives have a fitted effect of over 45% in size
Conditions: PR-UAS-bla HEK293T viability, CellTiter-Glo luminescence, 16 h; series mostly up to 92.4 µM
From the text: National Center for Advancing Translational Sciences [NCATS]
NIH Chemical Genomics Center [NCGC]
U.S. Environmental Protection Agency [EPA]
National Institutes of Environmental Health Sciences [NIEHS]
National Toxicology Program [NTP]
U.S. Food and Drug Administration [FDA]
Progesterone receptor (PR), a nuclear hormone receptor, plays an important role in development, metabolic homeostasis and reproduction. It is activated by the steroid hormone progesterone. Endocrine disrupting chemicals (EDCs) and their interactions with steroid hormone receptors like PR causes disruption of normal endocrine function. To identify the compounds that stimulate PR signaling, a PR-UAS-bla GripTite cell line i.e. PR-UAS-bla HEK293T (Invitrogen, Carlsbad, CA, USA) containing a beta-lactamase reporter gene under the control of an UAS response element was used to screen Tox21 10K compound library. The cytotoxicity of the Tox21 compound library against the PR-bla cell line was tested in parallel by measuring the cell viability using CellTiter-Glo assay in the same wells.
Tox21 Assay Protocol Summary:
PR-UAS-bla HEK293T cells were dispensed at 3,000 cells/5 uL of assay medium containing 2% charcoal stripped FBS per well into black wall/clear-bottom 1536-well plates using a Multidrop Combi (ThermoFisher Scientific, Waltham, MA) dispenser. After the assay plates were incubated at a 37C and 5% CO2 for 6 hr, 23 nL of compounds dissolved in DMSO, positive controls or DMSO only was transferred to the assay plate by a Pintool station (Kalypsys, San Diego, CA). The plates were incubated at 37C and 5% CO2 for 16 hr. Then 1 uL of LiveBLAzer B/G FRET substrate was added using a Flying Reagent Dispenser (FRD, Aurora Discovery, San Diego, CA), the plates were incubated at room temperature for 2 hours, and fluorescence intensity was measured by an Envision plate reader (PerkinElmer, Shelton, CT). For cell viability readout that measures cytotoxicity, 4 uL/well of CellTiter-Glo reagent was added into the assay plates using a FRD. After 30 min incubation at room temperature, the luminescence intensity in the plates was measured using a ViewLux (PerkinElmer) plate reader.
Potency is read from the fitted curve at half-maximal effect.

Row | Compound | Potency | activity change, negative = cytotoxicity
1 | OCCNCc1ccccc1 | inactive | –
2 | CCCCCCCCCCCCCCCCOS(=O)(=O)O | 18.8 µM (active) | –
3 | CCCCO | inactive | –
4 | CC(=O)[O][Al] | inactive | –
5 | CNCCCN1c2ccccc2CCc2ccccc21 | 21.1 µM (active) | –
6 | CN(C)CCN(Cc1ccsc1)c1ccccn1 | inactive | –
7 | CC(=O)c1ccc2c(c1)N(CCCN(C)C)c1ccccc1S2 | inactive | –
8 | CCC(=O)O[C@]1(C(=O)CCl)[C@@H](C)C[C@H]2[C@@H]3CCC4=CC(=O)C=C[C@]4(C)[C@@]3(F)[C@@H](O)C[C@@]21C | inactive | –
9 | O=C(O)c1ccc(-n2nc(-c3ccccc3O)nc2-c2ccccc2O)cc1 | inactive | –
10 | ClCCOCCOCCCl | inactive | –
11 | CCCCCCCCCCCC(=O)OC[C@@H](O)[C@H]1OC[C@H](OCCO)[C@H]1OCCO | inactive | –
12 | CC(=O)[O][Al][O]C(C)=O | inactive | –
13 | CCCn1cnc2c1c(=O)n(CCCCC(C)=O)c(=O)n2C | inactive | –
14 | CN1CCC(N(Cc2cccs2)c2ccccc2)CC1 | 15 µM (active) | –
15 | CCCCC(CC)COC(=O)CCCCCCCCC(=O)OCC(CC)CCCC (stereo not given) | inactive | –
16 | CCOCC(O)COc1ccc(NC(=O)CC[S+](C)C)cc1 (stereo not given) | inactive | –
17 | NCC(=O)O | – | 27.9% [at 19 µM]
18 | CCN(CC)CCNc1ccc(CNC=O)c2sc3ccc(OC)cc3c(=O)c12 | 27.3 µM (active) | –
19 | CCCCCCCCCCCCCCOS(=O)(=O)O | 30.6 µM (active) | –
20 | COc1ccc2cccc(CCNC(C)=O)c2c1 | inactive | –

Row | Compound | Potency | activity change, negative = cytotoxicity
21 | C=CCOc1ccccc1OCC(O)CNC(C)C (stereo not given) | inactive | –
22 | CNCCCCOc1ccccc1Cc1ccccc1 | 6.68 µM (active) | –
23 | O=C1OC(CN2CCOCC2)CN1/N=C/c1ccc([N+](=O)[O-])o1 (stereo not given) | inactive | –
24 | CCCCCCCCCCCCCCCCCCOS(=O)(=O)O | 48.6 µM (active) | –
25 | C=CCOC(=O)CCC1CCCCC1 | inactive | –
26 | COCC(C)OC(C)=O (stereo not given) | inactive | –
27 | Nc1ccc(N)c2c1C(=O)c1ccccc1C2=O | inactive | –
28 | CC/C=C\CCOC(=O)CC | inactive | –
29 | CCCC(=O)Nc1ccc(O)c(C(C)=O)c1 | inactive | –
30 | COC(C)(C)CCO | inactive | –
31 | C=CC(=O)OCCOc1ccccc1 | inactive | –
32 | CC1=CCCC(C)(C)C12CCC(C)O2 (stereo not given) | inactive | –
33 | CC[N+]1(CC)CCC(=C(c2ccccc2)c2ccccc2)C1C (stereo not given) | inactive | –
34 | NCC(=O)CCC(=O)O | inactive | –
35 | NCc1ccccc1Sc1ccccc1CO | inactive | –
36 | O=P(O)(OCc1ccccc1)OCc1ccccc1 | inactive | –
37 | C/C=C/C=C/CO | inactive | –
38 | CC(C)O.CC(C)O.CCOC(=O)/C=C(\C)O.CCOC(=O)/C=C(\C)O.[Ti] | inactive | –
39 | COc1ccc(C(=O)Nc2nc3ccccc3c(NCc3ccccc3)c2C#N)cc1 | inactive | –
40 | C/C=C/C(=O)CC | – | -14.3% [at 19 µM]
